S1P2 blocker: human S1P2 receptor antagonists, primary screen, cell-based; Sphingosine 1-phosphate receptor 2 (Homo sapiens), O95136; cell-based S1P2 antagonist assay, inhibition at 5 uM; inhibition, % at 5 µM; 0.21% of 97,000 active; AID 736, 2007; in the data active = inhibition above about 45%;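 also: CRE beta-lactamase reporter cells expressing human S1P2 stimulated with S1P; 0% = agonist at EC80 alone and 100% = agonist plus reference antagonist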
Target sequence (O95136 whole entry, looked up): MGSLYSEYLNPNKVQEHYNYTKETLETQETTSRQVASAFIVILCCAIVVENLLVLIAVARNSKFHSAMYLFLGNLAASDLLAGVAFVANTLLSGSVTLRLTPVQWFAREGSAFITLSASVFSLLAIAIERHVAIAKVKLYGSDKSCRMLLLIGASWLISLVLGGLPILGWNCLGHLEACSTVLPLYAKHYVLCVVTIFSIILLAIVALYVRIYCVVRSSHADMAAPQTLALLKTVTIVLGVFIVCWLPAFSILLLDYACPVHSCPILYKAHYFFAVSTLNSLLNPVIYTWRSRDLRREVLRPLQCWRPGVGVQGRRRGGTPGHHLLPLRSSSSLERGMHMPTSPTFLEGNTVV
PTPN22 act: LYP phosphatase activators, primary screen, biochemical, DiFMUP fluorescence, 2 µM. recombinant LYP; 0 = plate median, 100 = signal doubled. activation, % at 2 µM. 0.11% of 96,000 active;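 active = activation at 2 µM above a set limit, the mean plus 5 SD, cut at about 37% in these data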
GALR2 blocker: GALR2 antagonists in receptor-expressing cells, primary screen; inhibition, % at 4 µM; antagonist mode; Galanin receptor type 2 (Homo sapiens), O43603; 0.39% of 140,000 active; in the data active = inhibition above about 27%;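 also: cells stimulated with galanin 1-16 at roughly its EC80; 0% = agonist challenge control and 100% = basal control without agonist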
Target sequence (O43603 whole entry, looked up): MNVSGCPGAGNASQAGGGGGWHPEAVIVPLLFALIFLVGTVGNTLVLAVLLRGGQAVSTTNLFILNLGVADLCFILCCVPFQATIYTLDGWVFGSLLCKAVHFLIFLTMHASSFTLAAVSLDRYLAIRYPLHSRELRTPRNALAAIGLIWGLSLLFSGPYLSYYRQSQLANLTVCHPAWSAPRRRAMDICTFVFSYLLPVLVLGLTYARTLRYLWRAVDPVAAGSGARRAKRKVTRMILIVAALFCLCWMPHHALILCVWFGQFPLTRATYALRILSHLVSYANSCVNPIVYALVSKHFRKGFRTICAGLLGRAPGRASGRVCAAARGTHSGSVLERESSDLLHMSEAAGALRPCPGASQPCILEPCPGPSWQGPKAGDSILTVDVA
S1P2 ag: S1P2 receptor agonists, primary screen, cell-based; S1P2-expressing cell line, agonist reporter read-out; Sphingosine 1-phosphate receptor 2 (Homo sapiens), O95136; 0.46% of 97,000 active; activation, % at 4.5 µM; in the data active = activation above about 16%;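 also: 0% = vehicle low control and 100% = maximal reference agonist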
PTPN22 inh 2: PTPN22 phosphatase inhibitors, primary screen, biochemical, DiFMUP fluorescence, 2 µM; Tyrosine-protein phosphatase non-receptor type 22 (Homo sapiens), Q9Y2R2; recombinant LYP catalytic domain; inhibition, % at 2 µM; 0.21% of 96,000 active; AID 640, 2007;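 active = inhibition at 2 µM at or above a set limit, the screen mean plus 3 SD, cut at about 24% in these data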;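 also: 0% = DMSO with enzyme and 100% = enzyme fully blocked by orthovanadate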
GALR2 agonist: GALR2 receptor agonists, primary screen, cell-based; activation, % (concentration not given with the values); GALR2-expressing cells, agonist activation read-out; 0.48% of 140,000 active; Galanin receptor type 2 (Homo sapiens), O43603; in the data active = activation above about 5%, passing the limit was not always enough;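 also: 0% = vehicle buffer wells and 100% = reference agonist at full effect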
* hit, by the source's call; x = no result shown. Hits are enriched below; roughly 1.3% of the tested compounds scored in any of these assays.

SMILES | S1P2 blocker | PTPN22 act | GALR2 blocker | S1P2 ag | PTPN22 inh 2 | GALR2 agonist
CCC(=O)Nc1ccc(C(=O)CSc2nnc(-c3ccc(NS(C)(=O)=O)cc3)n2C)cc1OC | x | x | -6.4 | x | x | -0.6
CCS(=O)(=O)N1CCC(C(=O)NCCN2CCN(Cc3ccccc3)CC2)CC1 | -2.0 | -4.2 | -1.0 | -7.6 | 1.9 | 6.2*
CCCOc1cc(N(CC)CC)ccc1/C=C(/C#N)c1nc2ccc(C)cc2[nH]1 | 0.8 | -7.0 | 25.1 | -0.2 | 9.7 | -2.9
COc1ccc(OC)c(/C=N/NC(=O)c2ccc(Cn3cc([N+](=O)[O-])cn3)o2)c1 | x | x | 10.6 | x | x | 0.0
COc1ccc(-c2nnc3c4ccccc4c(C)nn23)cc1S(=O)(=O)N1CCN(CCO)CC1 | -36.2 | 8.4 | 4.4 | 17.3* | -16.8 | -1.5
N#CCc1ccc(C(=O)c2ccccc2F)s1 | -11.2 | 5.8 | 4.8 | -0.1 | -2.5 | -3.8
Cc1cccn2c(=O)c(/C=C(\C#N)S(=O)(=O)c3ccccc3)c(N3CCC(C(N)=O)CC3)nc12 | 0.4 | -1.5 | -2.5 | -1.7 | 2.5 | -1.5
COc1ccc2c(c1)c1ncn(Cc3ccco3)c(=O)c1n2C | -60.3 | -2.9 | -8.7 | 19.2* | 1.9 | 1.1
Cc1cc(/C=C(/C#N)c2nc3ccccc3[nH]2)c(C)n1-c1cccc([N+](=O)[O-])c1 | -13.4 | -5.2 | -2.9 | 30.2* | 6.8 | 0.2
Cc1cc(C(=O)Cn2nnc3ccccc3c2=O)c(C)n1Cc1cccs1 | -4.5 | -7.6 | 4.1 | 0.5 | 7.7 | -2.4
c1ccc2c(c1)oc1c(N3CCN(Cc4ccc5c(c4)OCO5)CC3)ncnc12 | 9.7 | -3.0 | 7.5 | -3.2 | 6.0 | -2.4
CC(/C=N/n1c(C2CCCCC2)n[nH]c1=S)=C\c1ccccc1 | -17.6 | -22.9 | 13.1 | -2.1 | 25.6* | -2.6
COc1ccccc1CCn1c(N)c(C#N)c2nc3ccccc3nc21 | -31.3 | 3.0 | -20.2 | 16.1* | -5.2 | 2.0
Cc1ccc2nc3c(cc2c1)c(NC(=O)c1ccccn1)nn3CC(C)C | -22.5 | 1.1 | -11.1 | 18.6* | 1.2 | 2.7
CCCC(=O)Nc1ccccc1Sc1ncnc2scc(-c3ccccc3)c12 | x | x | 3.8 | x | x | 0.1
CN(C)c1nc(N)nc(CSc2nc3cc(Cl)ccc3o2)n1 | -5.0 | 3.5 | -5.7 | 6.8 | -7.0 | -1.1
Nc1c(C(=O)c2ccccc2)sc2c1c(=O)[nH]c(=O)n2-c1ccccc1 | x | x | -12.5 | x | x | 2.6
Cc1ccc(NC(=O)c2ccccc2-c2ccc(C(F)(F)F)cc2)cc1S(=O)(=O)N1CCOCC1 | x | x | -1.4 | x | x | -0.8
Cc1nc(NC(=O)CC(C)C)sc1-c1csc(Nc2ccc(Cl)cc2)n1 | 5.4 | -49.0 | 10.8 | -10.7 | 50.6* | -2.8
Cc1noc(C)c1COC(=O)Cc1ccc(Cl)c(Cl)c1 | 16.8 | 10.8 | -1.1 | -2.8 | -10.8 | -1.6
CCN1/C(=C/c2ccc3ccccc3[n+]2CC)C=Cc2ccccc21 | 81.0* | -0.5 | 24.4 | -1.8 | 0.8 | 0.2
COc1ccc(C(=O)c2ccc(OC)c(OC)c2)cc1OC | 7.2 | 7.1 | -2.4 | -0.5 | -8.8 | -2.7
COc1cccc(C2CN(c3ccc(F)cc3F)N=C2c2cccs2)c1OC (stereo not given) | -50.3 | 28.1 | -10.3 | 44.1* | -31.8 | 40.6*
COc1ccccc1C1C(C(C)=O)=C(C)N=c2s/c(=C\c3cc(OC)c(OC)c(OC)c3)c(=O)n21 (stereo not given) | -39.0 | -14.3 | 1.8 | 16.7* | 11.6 | 4.3
Cc1cc([N+](=O)[O-])nn1CCCC(=O)N1CCN(c2ccc(F)cc2)CC1 | x | x | 5.7 | x | x | -1.3
SMILES | S1P2 blocker | PTPN22 act | GALR2 blocker | S1P2 ag | PTPN22 inh 2 | GALR2 agonist
CC(=O)c1c(C)[nH]c(C(=O)COc2ccc(C#N)cc2)c1C | 8.3 | 2.1 | 8.0 | -6.6 | -0.4 | -0.9
Cc1sc2ncnc(NCc3ccco3)c2c1C | -8.9 | -10.5 | 5.6 | -2.7 | 10.9 | 0.3
O=C(N/N=C/c1ccc(-c2ccccc2C(=O)O)o1)c1cccs1 | x | x | 19.0 | x | x | 0.6
CCOC(=O)N1CCC2(CC1)C(C#N)=C(N)OC1=C2C(=O)CC(C)C1 (stereo not given) | 4.3 | 7.9 | -17.5 | -5.5 | -6.0 | -0.6
CCOC(=O)Cn1nc(C)n(-c2ccc(C(C)(C)C)cc2)c1=O | 19.4 | 8.1 | -5.1 | -2.6 | -5.5 | -0.8
O=C(CSc1nnnn1C1CCCC1)NCc1ccccc1 | 14.9 | -17.0 | -3.2 | -2.6 | 18.2 | -0.5
Cc1cc(C)c(S(=O)(=O)Nc2ccc(O)cc2)cc1C | -6.6 | 7.2 | -1.1 | 65.2* | -9.6 | -0.5
O=C(O)CCC(=O)N1CCN(c2nc(-c3ccccc3Cl)c3cc(Br)ccc3n2)CC1 | -14.9 | -1.3 | 8.6 | 16.4* | 6.3 | 9.6
Cc1nn2cc(-c3ccc(-c4ccccc4)cc3)nc2s1 | 8.2 | -0.9 | -29.9 | -7.5 | -3.2 | -1.8
Cn1c(-c2cc3ccc(OC(=O)C(C)(C)C)cc3oc2=O)nc2ccccc21 | 1.8 | 1.0 | 21.5 | 34.3* | 1.7 | 45.5*
Clc1ccc2oc(-c3cccnc3NCc3ccccc3)nc2c1 | -18.4 | -9.5 | -12.9 | 25.0* | 12.5 | 3.0
N#CC(c1cccc(Cl)c1)c1ccc2c(C(F)(F)F)cc(C(F)(F)F)nc2n1 (stereo not given) | 88.0* | -6.1 | 15.1 | -5.3 | 9.4 | -1.9
CCc1ccc2nc(Nc3nc(COC)cc(=O)[nH]3)nc(C)c2c1 | -19.3 | -5.2 | -1.5 | 19.3* | 10.2 | -1.3
CC(NC(=O)c1ccccc1)c1nc2ccccc2n1Cc1ccccc1F (stereo not given) | 4.8 | 6.4 | 4.9 | -1.7 | -4.6 | -1.3
COC(=O)c1ccc(NC(=O)COc2ccc(C3C(C#N)=C(N)Oc4c3ccc3ccccc43)cc2OC)cc1 (stereo not given) | 62.9* | 2.5 | 11.1 | -6.8 | 1.5 | -0.8
CCOC(=O)N1CCN(C(=O)c2cnc(Nc3ccccc3OC)c3ccccc23)CC1 | x | x | 11.7 | x | x | 7.0*
O=C(Nc1ccc(N2CCOCC2)cc1)c1cccc(S(=O)(=O)N2CCC(Cc3ccccc3)CC2)c1 | 12.3 | -11.4 | 13.7 | -7.3 | 12.0 | -1.4
CCCS(=O)(=O)c1nnnn1-c1cccc(OC)c1 | x | x | 84.4* | x | x | -1.4
CCOC(=O)CC(=O)CSc1nc(C)cc(C)c1C#N | -3.1 | -2.6 | 4.9 | -5.3 | 5.4 | 7.2*
CC(C)c1ccc(N2C(=O)CC(Sc3nc4ccccc4o3)C2=O)cc1 (stereo not given) | 3.3 | -22.2 | -12.4 | -4.3 | 24.5* | -1.6
CCN(CC(=O)NC(=O)NC1CCCCC1)Cc1nc2ccccc2c(=O)[nH]1 | -9.2 | -24.3 | -6.8 | -1.3 | 25.2* | -0.7
Cc1ccc(-n2c(SCC(=O)Nc3cc(C)on3)nc3c([nH]c4ccccc43)c2=O)cc1 | -9.3 | -13.4 | 3.2 | 17.7* | 10.5 | 2.3
Cc1c(CN(C)C)c2c(n1Cc1ccccc1)C(=O)c1ccccc1-2 | -7.9 | 2.5 | 10.3 | -2.1 | -1.6 | -2.1
C(=C/c1ccnc2nc(SC/C=C/c3ccccc3)nn12)/c1ccccc1 | 12.2 | -30.7 | 2.3 | 15.2 | 33.4* | -2.7
O=C(CCNS(=O)(=O)c1cccs1)Nc1nccs1 | 38.8 | 6.5 | 2.1 | -3.4 | -8.5 | -2.0
